Results filed as inconclusive are left out. Activity calls are given as the source filed them. The call rests on the fitted dose curve; in most records, active means well fitted inhibition curve with a large enough effect; inconclusive means small, poorly fitted or top-dose-only effect; inactive means no such curve, though single readings can be large or run the other way.
Molecular target: Peptidyl-prolyl cis-trans isomerase NIMA-interacting 1 (Homo sapiens) (UniProt Q13526)
Test: qHTS Assay to Find Inhibitors of Pin1: Hit Validation using Tamra Binding
Conditions: Pin1 Tamra-peptide displacement, fluorescence polarization, 10 min; series mostly up to 57.5 µM; activity change, negative = inhibition: at the top concentration
Text: The unique chemical properties of Pro allow for the adoption of two completely distinct amide bond conformations (cis and trans). Peptidyl-prolyl cis/trans isomerases (PPIases) are evolutionary conserved enzymes that catalyze cis/trans isomerization of peptidyl-prolyl peptide bonds. Distinct from all other PPIases such as cyclophilins and FK506-binding proteins (FKBPs), Pin1 binds a subset of phos.Ser/Thr-Pro-containing proteins using its protein-targeting WW domain and isomerizes only specific phos.Ser/Thr-Pro bonds, which cannot be effectively catalyzed by other known PPIases. Pin1-catalyzed conformational regulation can control a spectrum of activities of many key regulators in diverse cellular processes such as cell growth, genotoxic and other stress responses, immune response, germ cell development, neuronal differentiation and survival. Pin1 has emerged as a novel molecular timer that modulates its multiple targets at various steps of a given cellular process to synergistically control the amplitude and duration of a cellular response or process. Importantly, Pin1 is tightly regulated by multiple levels and its deregulation has an important role in a growing number of pathological conditions, including cancer, Alzheimer's disease, aging, asthma and microbial infection, providing a potentially new therapeutic option. The goal of this screen is to find small-molecule inhibitors of Pin1 using a fluorescence polarization competition assay.In the primary screen, a HiFluor-488-labeled peptide binds to the active site of Pin1 and can be displaced by compounds. Compounds were screened as a concentration-titration series that ranged from 57 uM to 0.7 nM. To validate the hits using a different read-out, this Tamra binding assays was used against all the hits identified from the primary screen. NIH Molecular Libraries Probe Production Network [MLPCN] NIH Chemical Genomics Center [NCGC] MLPCN Grant: R03 DA031663 PI Name: Dr. Kun Ping Lu, Beth Israel Deaconess Medical Center
Briefly, 2 uL of Pin1 (all columns but column 3, which just receives buffer and serves as negative control) are dispensed into Greiner black solid bottom 1536-well assay plates. Compounds are then transferred via Kalypsys pin tool equipped with 1536-pin array (10 nl slotted pins, V&P Scientific, San Diego, CA). Following addition of compound, 2 uL of Tamra-probe in buffer (all columns) is added to initiate the binding reaction. The plates are then incubated at room temperature for 10 minutes. Finally, plates are transferred to a ViewLux high-throughput CCD imager (PerkinElmer), wherein end-point measurements of fluorescence polarization are acquired. All reagents are diluted in an assay buffer consisting of 10 mM Hepes, 10 mM NaCl, 1 mM DTT, 1% glycerol and 0.01% Tween-20.

Chain of Peptidyl-prolyl cis-trans isomerase NIMA-interacting 1 (Homo sapiens) (Q13526 whole entry, looked up): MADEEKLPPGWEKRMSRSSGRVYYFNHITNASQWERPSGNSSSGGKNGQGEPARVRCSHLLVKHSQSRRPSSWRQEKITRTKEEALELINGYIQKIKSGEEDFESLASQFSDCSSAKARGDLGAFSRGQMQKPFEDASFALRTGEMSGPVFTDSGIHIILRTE

SMILES	Potency	activity change, negative = inhibition
COc1ccccc1Nc1ccc2c(O)cc(S(=O)(=O)O)cc2c1	7.57 µM (active)	
CC(=O)Nc1ccc(Nc2c3c4c(cccc4n(C)c2=O)C(=O)c2ccccc2-3)cc1		-17.4% (inactive)
O=S(=O)(O)c1cc(O)c2cc(Nc3ccccc3)ccc2c1	12 µM (active)	
O=S(=O)(O)c1ccc(O)c2cc(Nc3ccccc3)ccc12	3.01 µM (active)	
Nc1ccc2cccc(O)c2c1	26.9 µM (active)	
COc1ccc(S(=O)(=O)Nc2cc(Sc3ncn[nH]3)c(O)c3ccccc23)cc1		-5.86% (inactive)
O=S(=O)(Nc1cc(Sc2ncn[nH]2)c(O)c2ccccc12)c1ccccc1		0.852% (inactive)
Cc1ccc2nc(-c3ccc(N=Nc4cc(S(=O)(=O)O)c5ccccc5c4O)cc3)sc2c1S(=O)(=O)O		282% (inactive)
CCCCCC(=O)Nc1cc(S(=O)(=O)O)cc2cc(S(=O)(=O)O)cc(O)c12	2.39 µM (active)	

— PubChem BioAssay AID624312 (National Center for Advancing Translational Sciences (NCATS), 2012)
